Here are results for 15 compounds from PubChem BioAssay (NCATS).

Inconclusive results are not listed. Entries that show only a call come without a potency. Activity calls are given as the source filed them. Calls follow the shape of the dose curve; as a rule, active = well fitted curve in the direction sought with a large enough effect; inconclusive = small, poorly fitted or top-dose-only effect, or another doubt; inactive = no such curve, though single readings can be large; an effect the other way counts as inactive or inconclusive.
Potency is read from the fitted curve at half-maximal effect.

One assay is described as follows: Cell Viability - LYMP2-005 (AID 967). The conditions noted are these: LYMP2-005 lymphoblastoid cell viability; series mostly up to 92.2 µM. In short, it runs like this:
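Steps: seed 2500 LYMP2-005 cells/well, incubate 5 h at 37 C, add compound, incubate 24 h at 37 C, add CellTiter-Glo, wait 30 min at RT, read luminescence. Concentration-response data fitted to Hill equation for AC50.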
For `CC(C)=O`, the Potency entry was “inactive”.
Take `CCCCCCCC/C=C\CCCCCCCC(=O)O`: the Potency entry is “inactive”.
With `CC1=C2[C@@H]([C@H](C)CC[C@H]2/C=C(\C)C(=O)O)[C@H](O)C1`, the Potency entry was “inactive”.
For `CCOC(C)=O`, the Potency entry is “inactive”.
As to `Nc1ccn([C@H]2CS[C@@H](CO)O2)c(=O)n1`, the Potency entry is “inactive”.
The same measure, in the same setting: the result for `O=S(=O)(O)O` reads “inactive”; that for `O=C(O)CCC(=O)C(=O)O`, “inactive”.
Regarding `Cc1ccccc1`, the Potency result was “inactive”.
In the case of `CC1=C(/C=C/C(C)=C/C=C/C(C)=C/CO)C(C)(C)CCC1`, the Potency was 50.1 µM (active).
Take `CC(O)CO` (stereo unspecified): the Potency result is “inactive”.
Consider `IC(I)I`, for which the Potency entry is “inactive”.
Regarding `CCCCCCCC(=O)O`, the Potency entry is “inactive”.
On to `CCOc1ccc2c(c1)C(C)=CC(C)(C)N2`, for which the Potency result was “inactive”.

Another assay is described as follows: Cell Viability - LYMP2-009 (AID 968). Also: nearly all actives have a fitted effect of over 55% in size. The conditions noted are these: LYMP2-009 lymphoblastoid cell viability; series mostly up to 92.2 µM.
As to `CC(C)=O`, the Potency entry is “inactive”.
Same read-out and setting: the value for `CCCCC/C=C\C/C=C\CCCCCCCC(=O)O` was “inactive”; that for `CCCCCCCC/C=C\CCCCCCCC(=O)O` was “inactive”; that for `CC1=C2[C@@H]([C@H](C)CC[C@H]2/C=C(\C)C(=O)O)[C@H](O)C1` was “inactive”.
Take `CCOC(C)=O`: the Potency entry is “inactive”.
Same read-out and setting: the result for `Nc1ccn([C@H]2CS[C@@H](CO)O2)c(=O)n1` reads “inactive”; that for `O=S(=O)(O)O`, “inactive”; that for `O=C(O)CCC(=O)C(=O)O`, “inactive”.
Consider `Cc1ccccc1`, for which the Potency entry is “inactive”.
For the compound `O=CCCCC=O`, the Potency is 25.1 µM (active).
Still for that read-out and setting: the value for `CC(O)CO` (stereo unspecified) was “inactive”; that for `IC(I)I` was “inactive”; that for `CCCCCCCC(=O)O` was “inactive”.
As to `CCOc1ccc2c(c1)C(C)=CC(C)(C)N2`, the Potency entry was “inactive”.

Another assay can be described thus: Cell Viability - LYMP2-011 (AID 969). Also: nearly all actives have a fitted effect of over 60% in size. Conditions: LYMP2-011 lymphoblastoid cells viability; series mostly up to 92.2 µM. In short, it runs like this: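 Human lymphoblastoid cells (2500/well) were plated in complete medium, preincubated 5 hr at 37 C, then exposed to compounds for 24 hr at 37 C. Intracellular ATP was read by CellTiter-Glo luminescence, and AC50 came from Hill-equation concentration-response fits.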
With `CC(C)=O`, the Potency result was “inactive”.
With `CCCCC/C=C\C/C=C\CCCCCCCC(=O)O`, the Potency entry is “inactive”.
As to `CCCCCCCC/C=C\CCCCCCCC(=O)O`, the Potency result was “inactive”.
Consider `CC1=C2[C@@H]([C@H](C)CC[C@H]2/C=C(\C)C(=O)O)[C@H](O)C1`, for which the Potency result is “inactive”.
In the case of `CCOC(C)=O`, the Potency entry is “inactive”.
`Nc1ccn([C@H]2CS[C@@H](CO)O2)c(=O)n1`: the Potency entry was “inactive”.
Turning to `O=S(=O)(O)O`, the Potency result is “inactive”.
For the compound `O=C(O)CCC(=O)C(=O)O`, the Potency result was “inactive”.
Consider `Cc1ccccc1`, for which the Potency entry is “inactive”.
For the compound `O=CCCCC=O`, the Potency is 20 µM (active).
The same measure, in the same setting: the result for `CC(O)CO` (stereo unspecified) reads “inactive”.
Take `IC(I)I`: the Potency entry was “inactive”.
Regarding `CCCCCCCC(=O)O`, the Potency entry was “inactive”.
Consider `CCOc1ccc2c(c1)C(C)=CC(C)(C)N2`, for which the Potency entry is “inactive”.
